Our source for the activity remaining values is PubChem BioAssay.

Calls of active or inactive are those of the source. No rule for the calls is given here.

In this assay the test system is Aerobactin synthetase IucA (Klebsiella pneumoniae hvKP1). As to the kind of experiment: IucA enzyme inhibition, primary screen, biochemical, Spectrum library (AID 1346200).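 Also: 100% = wells without compound and 0% = wells lacking enzyme.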 The following applies: malachite green pyrophosphate, A620, at 8 µM, stronger effect = lower value.
Take `COc1cnc(NS(=O)(=O)c2ccc(N)cc2)nc1`: the activity remaining is 113% (inactive).

`CO/N=C(\C(=O)NC1C(=O)N2C(C(=O)OCOC(=O)C(C)(C)C)=C(/C=C\c3scnc3C)CSC12)c1csc(N)n1` (centres undefined): the activity remaining is 120% (inactive). Regarding `Cc1ccc(C(=O)C(C)CN2CCCCC2)cc1` (centres undefined), the activity remaining is 113% (inactive). Then `CCCCCC(C)N` (centres undefined), with 111% (inactive); and `O=C(O)CCC(=O)c1ccc(-c2ccccc2)cc1`, with 115% (inactive); and `O=C(CCBr)N1CCN(C(=O)CCBr)CC1`, with 107% (inactive).

Regarding `COc1ccc(-c2cc(C(F)F)nn2-c2ccc(S(N)(=O)=O)cc2)cc1F`, the activity remaining was 123% (inactive). With `COc1cc(OC)c2c(=O)c(OC)c(-c3ccc(OC)c(OC)c3)oc2c1`, the activity remaining was 120% (inactive). Take `C[N+]1(C)CCCC(OC(=O)C(O)(c2ccccc2)c2ccccc2)C1` (centres undefined): the activity remaining was 111% (inactive). Turning to `COc1ccc(-c2oc3cc(OC)c(OC)c(OC)c3c(=O)c2OC)cc1OC`, the activity remaining is 83.1% (inactive). On to `CC1(C)C2CC[C@]3(C)C(C(=O)C=C4[C@@H]5C[C@@](C)(C(=O)O)CC[C@]5(C)CC[C@]43C)[C@@]2(C)CC[C@@H]1OC(=O)CCC(=O)O` (some centres undefined), for which the activity remaining is 120% (inactive). As for `C=CC1=C(C)/C(=C/c2[nH]c(Cc3[nH]c(/C=C4\NC(=O)C(C)=C4C=C)c(C)c3CCC(=O)O)c(CCC(=O)O)c2C)NC1=O`, the activity remaining is 112% (inactive). For `C=CC(N)CCC(=O)O` (centres undefined), the activity remaining is 119% (inactive). Consider `C[C@H](N)[C@H](O)c1cccc(O)c1`, for which the activity remaining was 115% (inactive). Consider `CC1=C(C(=O)O)N2C(=O)[C@@H](NC(=O)[C@H](N)C3=CCC=CC3)C2SC1` (some centres undefined), for which the activity remaining is 103% (inactive).

For the molecule `CC[C@]1(O)CC2CN(CCc3c([nH]c4ccccc34)[C@@](C(=O)OC)(c3cc4c(cc3OC)N(C=O)[C@H]3[C@@](O)(C(=O)OC)[C@H](OC(C)=O)[C@]5(CC)C=CCN6CC[C@]43[C@@H]65)C2)C1` (some centres undefined), the activity remaining was 82.4% (inactive). For the molecule `Nc1nc2ncc(CNc3ccc(C(=O)N[C@@H](CCC(=O)O)C(=O)O)cc3)nc2c(=O)[nH]1`, the activity remaining was 91.3% (inactive). Take `NC(Cc1ccc(Cl)cc1)C(=O)O` (centres undefined): the activity remaining was 108% (inactive).

`CCOc1ccc2nc3cc(N)ccc3c(N)c2c1`: the activity remaining was 96.1% (inactive).

As to `CC1=C2[C@H]([C@@H](C)CC[C@@H]2/C=C(\C)C(=O)O)[C@@H](O)C1`, the activity remaining is 116% (inactive). Regarding `Nc1ccc(S(=O)(=O)Nc2nccs2)cc1`, the activity remaining is 101% (inactive).

Turning to `COc1ccc2c(c1)CCC1C2CCC2(C)C1C[C@@H](O)C2O` (some centres undefined), the activity remaining is 114% (inactive).

In the case of `Cn1nnnc1SCC1=C(C(=O)O)N2C(=O)C(NC(=O)C(OC=O)c3ccccc3)C2SC1` (centres undefined), the activity remaining is 118% (inactive). Then `C[N+](C)(C)C[C@H](O)CC(=O)[O-]`, with 100% (inactive). Turning to `CCCCCC(O)C1C(=O)OC(C)C(O)/C=C/C=C/C=C/C=C/C=C(\C)C(O)CC(O)CC(O)CC(O)CC(O)CC(O)CC1O` (centres undefined), the activity remaining was 118% (inactive). As to `C[N+]12CCC(CC1)C(OC(=O)C(O)(c1ccccc1)c1ccccc1)C2` (centres undefined), the activity remaining was 111% (inactive). Take `O=C(O)CCC(=O)OC[C@@H](NC(=O)C(Cl)Cl)[C@H](O)c1ccc([N+](=O)[O-])cc1`: the activity remaining is 110% (inactive). For the molecule `COC1CC(O[C@H]2CC[C@]3(C=O)C4CC[C@]5(C)C(C6=CC(=O)OC6)CC[C@]5(O)C4CC[C@]3(O)C2)OC(C)C1O` (some centres undefined), the activity remaining is 117% (inactive). As to `C[C@H]1OC(n2cc(F)c(=O)[nH]c2=O)C(O)[C@@H]1O` (some centres undefined), the activity remaining was 121% (inactive).

For `CCCCC1C(=O)N(c2ccccc2)N(c2ccc(O)cc2)C1=O` (centres undefined), the activity remaining was 114% (inactive). As to `Cc1ccsc1/C=C/C1=NCCCN1C`, the activity remaining was 123% (inactive). With `O=C(O)c1cc(O)c2c(c1)C(=O)c1cc(O)cc(O)c1C2=O`, the activity remaining is 99.8% (inactive). As to `OC1CC2CCCC(C1)N2Cc1ccccc1` (centres undefined), the activity remaining is 93.4% (inactive). As to `COc1ccc(-c2cc(=O)c3c(O)cc(O[C@H]4O[C@H](CO[C@@H]5O[C@@H](C)[C@H](O)[C@@H](O)[C@H]5O)[C@@H](O)[C@H](O)[C@H]4O)cc3o2)cc1`, the activity remaining was 101% (inactive). In the case of `CC(=O)N[C@@H](CC(C)C)C(=O)O`, the activity remaining was 93.2% (inactive). For `CC(=O)/C(=C\c1ccccc1)CC(=O)O` the value was 98.6% (inactive).

Turning to `COc1cc2ccc(=O)oc2c(O)c1O`, the activity remaining is 112% (inactive). Turning to `CS(=O)(=O)c1ccc(C2=C(c3ccccc3)C(=O)OC2)cc1`, the activity remaining was 87.7% (inactive). With `CC1(C)S[C@@H]2C(N3C(=O)[C@@H](c4ccccc4)NC3(C)C)C(=O)N2[C@H]1C(=O)O` (some centres undefined), the activity remaining is 108% (inactive).
